Data published in PubChem BioAssay (EPA / NIEHS).
“And” between values parts separate entries of the source, which are not always exact repeats. Equal entries are not always repeated. A structure can be active in one record and inactive in another. The source made the active and inactive calls. How the source made its calls: active means hit-call score of the fitted dose curve at least 0.9, where 1 is the maximum; inactive means score below 0.9.

How the values were obtained:
Settings in all cases: mRNA level, 48 h; actives raise or lower the signal
[1] = read-out: matrix metalloproteinase-3 (MMP3), MMP3 (gene 4314); test: LTEA_HepaRG_MMP3: Life Technologies and Expression Analysis (LTEA) Assay for matrix metalloproteinase-3 (MMP3) using HepaRG (AID 2283519)
Outline: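 Differentiated human HepaRG cells, plated 48 h on collagen I, were exposed in duplicate for 48 h in serum-free induction medium to eight half-log concentrations up to 100 uM in 0.5% DMSO. MMP3 mRNA was quantified by TaqMan qRT-PCR, normalised to ACTB, GAPDH and POLR2A.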

[2] = read-out: Paternally Expressed 10 (PEG10), PEG10 (gene 23089); test: LTEA_HepaRG_PEG10: Life Technologies and Expression Analysis (LTEA) Assay for Paternally Expressed 10 (PEG10) using HepaRG (AID 2283520)
Outline: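 HepaRG, 48 h post-plating → serum-free induction medium → 48 h chemical exposure (duplicate, 8-pt, max 100 uM, half-log, 0.5% DMSO) → lysis in RLT → TaqMan qRT-PCR for PEG10, ACTB/GAPDH/POLR2A normalisation.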

[3] = read-out: Nuclear factor NF-kappa-B p105 subunit (Homo sapiens) (UniProt P19838); test: LTEA_HepaRG_NFKB1: Life Technologies and Expression Analysis (LTEA) Assay for Nuclear Factor Kappa B Subunit 1 (NFKB1) using HepaRG (AID 2283521);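 on outcome: TaqMan qRT-PCR transcript normalised to ACTB GAPDH and POLR2A housekeeping genes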
Outline: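 Differentiated human HepaRG cells in serum-free induction medium with 0.5% DMSO were exposed for 48 h to eight half-log concentrations, top 100 uM, in duplicate. NFKB1 mRNA measured by Fluidigm TaqMan qRT-PCR, normalised to ACTB, GAPDH and POLR2A; bidirectional fit versus DMSO.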

[4] = read-out: Protein phosphatase 2A (PPP2R4), PTPA (gene 5524); test: LTEA_HepaRG_PPP2R4: Life Technologies and Expression Analysis (LTEA) Assay for Protein phosphatase 2A (PPP2R4) using HepaRG (AID 2283522)
Outline: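 Readout is PPP2R4 transcript level by microfluidic qRT-PCR after 48 h chemical treatment of human HepaRG liver cells. Concentrations spanned 100 uM downward in half-log steps; gain or loss of signal was fitted relative to DMSO.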

[5] = read-out: Phosphatase and tensin (PTEN), PTEN (gene 5728); test: LTEA_HepaRG_PTEN: Life Technologies and Expression Analysis (LTEA) Assay for Phosphatase and tensin (PTEN) using HepaRG (AID 2283523)
Outline: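 Differentiated human HepaRG cells, plated 48 h then switched to serum-free induction medium, were exposed in duplicate for 48 h to eight half-log concentrations up to 100 uM in 0.5% DMSO. PTEN mRNA measured by TaqMan qRT-PCR, normalized to ACTB/GAPDH/POLR2A, bidirectional fit versus DMSO.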

[6] = read-out: solute carrier (SLC22A1), SLC22A1 (gene 6580); test: LTEA_HepaRG_SLC22A1: Life Technologies and Expression Analysis (LTEA) Assay for solute carrier (SLC22A1) using HepaRG (AID 2283524)
Outline: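 Human HepaRG cells were plated 48 h, switched to serum-free induction medium, then exposed in duplicate for 48 h to 8-point half-log series from 100 uM in 0.5% DMSO. SLC22A1 mRNA measured by qRT-PCR, normalized to ACTB/GAPDH/POLR2A, fitted bidirectionally versus DMSO.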

[7] = read-out: Pyruvate Dehydrogenase Kinase 4 (PDK4), PDK4 (gene 5166); test: LTEA_HepaRG_PDK4: Life Technologies and Expression Analysis (LTEA) Assay for Pyruvate Dehydrogenase Kinase 4 (PDK4) using HepaRG (AID 2283525)
Outline: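 Differentiated human HepaRG cells, pre-cultured 48 h, were exposed in duplicate for 48 h in serum-free induction medium to eight half-log concentrations up to 100 uM in 0.5% DMSO. PDK4 mRNA was quantified by qRT-PCR, normalized to ACTB, GAPDH and POLR2A, bidirectional fitting versus DMSO.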

[8] = read-out: NAD(P)H dehydrogenase [quinone] 1 (NQO1), NQO1 (gene 1728); test: LTEA_HepaRG_NQO1: Life Technologies and Expression Analysis (LTEA) Assay for NAD(P)H dehydrogenase [quinone] 1 (NQO1) using HepaRG (AID 2283526)
Outline: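 HepaRG, 48 h post-plating → serum-free induction medium → test chemical 48 h (duplicate, 100 uM top, half-log x8, 0.5% DMSO) → RNA isolation → qRT-PCR, ACTB/GAPDH/POLR2A normalization; bidirectional curve fit vs DMSO baseline.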

[9] = read-out: Nuclear factor erythroid 2-related factor 2 (Homo sapiens) (UniProt Q16236); test: LTEA_HepaRG_NFE2L2: Life Technologies and Expression Analysis (LTEA) Assay for Nuclear factor erythroid 2-related factor 2 (NFE2L2) Transcription Factor using HepaRG (AID 2283527);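 on outcome: TaqMan qRT-PCR transcript level normalised to ACTB GAPDH and POLR2A housekeeping genes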
Outline: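 Differentiated human HepaRG cells in serum-free induction medium were exposed for 48 h to eight concentrations (top 100 uM, half-log dilutions, 0.5% DMSO), in duplicate. NFE2L2 mRNA was quantified by TaqMan qRT-PCR, normalized to ACTB, GAPDH and POLR2A, with bidirectional fitting versus DMSO.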

[10] = read-out: succinate dehydrogenase complex iron sulfur subunit B (SDHB), SDHB (gene 6390); test: LTEA_HepaRG_SDHB: Life Technologies and Expression Analysis (LTEA) Assay for succinate dehydrogenase complex iron sulfur subunit B (SDHB) using HepaRG (AID 2283528)
Outline: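 HepaRG cells (~100,000/well, plated 48 h) exposed in duplicate for 48 h in serum-free induction medium to 8-point half-log series from 100 uM in 0.5% DMSO; mRNA by qRT-PCR normalised to ACTB, GAPDH, POLR2A; bidirectional fit versus DMSO.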

Chain of Nuclear factor erythroid 2-related factor 2 (Homo sapiens) (Q16236 whole entry, looked up): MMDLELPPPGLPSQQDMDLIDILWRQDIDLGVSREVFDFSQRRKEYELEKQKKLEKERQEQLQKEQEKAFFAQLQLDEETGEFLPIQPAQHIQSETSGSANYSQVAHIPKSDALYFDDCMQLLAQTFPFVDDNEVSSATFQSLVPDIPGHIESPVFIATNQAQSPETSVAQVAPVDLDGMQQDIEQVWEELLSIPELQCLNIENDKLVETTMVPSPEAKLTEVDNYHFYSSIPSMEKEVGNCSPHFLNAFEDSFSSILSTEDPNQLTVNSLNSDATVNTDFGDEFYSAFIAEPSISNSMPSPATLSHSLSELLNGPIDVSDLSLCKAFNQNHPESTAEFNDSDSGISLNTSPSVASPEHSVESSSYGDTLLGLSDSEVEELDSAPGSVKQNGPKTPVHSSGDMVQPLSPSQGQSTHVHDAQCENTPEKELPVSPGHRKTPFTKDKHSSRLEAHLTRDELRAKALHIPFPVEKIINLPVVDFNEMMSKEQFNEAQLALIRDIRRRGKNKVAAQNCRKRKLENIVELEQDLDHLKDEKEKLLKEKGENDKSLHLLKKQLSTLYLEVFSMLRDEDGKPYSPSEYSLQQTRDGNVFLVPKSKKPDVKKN
Chain of Nuclear factor NF-kappa-B p105 subunit (Homo sapiens) (P19838 whole entry, looked up): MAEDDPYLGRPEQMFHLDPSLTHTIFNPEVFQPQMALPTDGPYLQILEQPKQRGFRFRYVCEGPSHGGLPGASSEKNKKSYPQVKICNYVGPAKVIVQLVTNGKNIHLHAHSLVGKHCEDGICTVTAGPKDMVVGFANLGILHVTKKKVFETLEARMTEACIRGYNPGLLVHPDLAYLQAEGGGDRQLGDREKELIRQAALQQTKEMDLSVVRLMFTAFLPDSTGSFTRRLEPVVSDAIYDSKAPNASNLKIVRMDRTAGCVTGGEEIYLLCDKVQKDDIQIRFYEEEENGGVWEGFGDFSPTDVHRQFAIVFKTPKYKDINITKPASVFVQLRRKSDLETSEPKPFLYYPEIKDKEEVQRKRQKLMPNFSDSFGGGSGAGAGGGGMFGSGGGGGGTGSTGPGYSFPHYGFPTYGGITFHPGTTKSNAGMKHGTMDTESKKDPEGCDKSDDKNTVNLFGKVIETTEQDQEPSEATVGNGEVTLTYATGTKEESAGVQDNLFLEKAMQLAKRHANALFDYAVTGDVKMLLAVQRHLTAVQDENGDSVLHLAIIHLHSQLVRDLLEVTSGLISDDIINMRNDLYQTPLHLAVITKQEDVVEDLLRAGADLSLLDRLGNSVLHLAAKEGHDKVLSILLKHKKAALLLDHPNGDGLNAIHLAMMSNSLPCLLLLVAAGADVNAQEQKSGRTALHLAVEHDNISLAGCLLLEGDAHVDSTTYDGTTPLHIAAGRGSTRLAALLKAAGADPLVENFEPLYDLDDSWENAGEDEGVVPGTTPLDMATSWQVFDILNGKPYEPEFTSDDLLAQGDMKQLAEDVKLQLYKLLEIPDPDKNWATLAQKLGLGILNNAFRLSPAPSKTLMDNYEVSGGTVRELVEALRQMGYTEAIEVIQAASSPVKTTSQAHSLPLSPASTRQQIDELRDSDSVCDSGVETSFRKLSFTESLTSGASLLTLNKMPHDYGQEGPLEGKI

Row | Structure (SMILES) | outcome [1] | AC50 [2] | outcome [3] | outcome [4] | outcome [5] | outcome [6] | AC50 [7] | outcome [8] | outcome [9] | outcome [10] | outcome [2] | outcome [7] | AC50 [6] | AC50 [10] | AC50 [9] | AC50 [1] | AC50 [3] | AC50 [4] | AC50 [5] | AC50 [8]
1 | O=C(O)COc1nc(Cl)c(Cl)cc1Cl | inactive | 3.29 µM (active) | inactive | inactive | inactive | inactive | 51 µM (active) | inactive | inactive | inactive | – | – | – | – | – | – | – | – | – | –
2 | CCOC(=O)C(Cl)Cc1cc(-n2nc(C)n(C(F)F)c2=O)c(F)cc1Cl (stereo unspecified) | inactive | – | inactive | inactive | inactive | inactive | – | inactive | inactive | inactive | inactive | inactive | – | – | – | – | – | – | – | –
3 | CC(C)Oc1cc(-n2nc(C(C)(C)C)oc2=O)c(Cl)cc1Cl | inactive | 5.57 µM (active) | inactive | inactive | inactive | – | 11.6 µM (active) | inactive | inactive | inactive | – | – | 42.8 µM (active) | – | – | – | – | – | – | –
4 | CN(C)C(=S)SSC(=S)N(C)C | inactive | – | inactive | inactive | inactive | inactive | – | inactive | inactive | inactive | inactive | inactive | – | – | – | – | – | – | – | –
5 | C=CCC1=C(C)C(OC(=O)C2C(C=C(C)C)C2(C)C)CC1=O (stereo unspecified) | inactive | 68.4 µM (active) and 79.7 µM (active) and 28.2 µM (active) | inactive | inactive | inactive | – | 50 µM (active) | inactive | inactive | inactive | – | inactive | 86.3 µM (active) and 83.2 µM (active) and 50 µM (active) | 69.1 µM (active) | – | – | – | – | – | –
6 | CON(C)C(=O)Nc1ccc(Cl)c(Cl)c1 | inactive | 65.3 µM (active) | inactive | inactive | inactive | – | – | inactive | – | inactive | – | inactive | 50 µM (active) | – | 86.9 µM (active) | – | – | – | – | –
7 | CCON=C(CC)C1=C(O)CC(c2c(C)cc(C)cc2C)CC1=O (stereo unspecified) | inactive | – | inactive | inactive | inactive | inactive | – | inactive | inactive | inactive | inactive | inactive | – | – | – | – | – | – | – | –
8 | CCCCOC(=O)c1ccccc1C(=O)OCCCC | inactive | – | inactive | inactive | inactive | inactive | – | inactive | inactive | inactive | inactive | inactive | – | – | – | – | – | – | – | –
9 | N#Cc1cc(Br)c(O)c(Br)c1 | – | 10.5 µM (active) | – | – | – | – | 9.64 µM (active) | – | – | – | – | – | 16.2 µM (active) | 7.28 µM (active) | 10.3 µM (active) | 2.69 µM (active) | 5.8 µM (active) | 10.7 µM (active) | 26.1 µM (active) | 11.9 µM (active)
10 | Cc1ccc(-c2c(Cl)nc(C#N)n2S(=O)(=O)N(C)C)cc1 | inactive | 7.7 µM (active) | – | – | – | – | 50 µM (active) | inactive | inactive | – | – | – | 50 µM (active) | 2.73 µM (active) | – | – | 50 µM (active) | 32.2 µM (active) | 16.8 µM (active) | –
11 | O=C(Nc1ccccc1)Nc1ccnc(Cl)c1 | inactive | 31.8 µM (active) | – | – | – | – | – | – | – | – | – | inactive | 68 µM (active) | 94 µM (active) | 82.3 µM (active) | – | 39.2 µM (active) | 77.7 µM (active) | 75.2 µM (active) | 82.6 µM (active)
12 | CNC(=S)S | inactive | – | inactive | inactive | inactive | inactive | – | inactive | inactive | inactive | inactive | inactive | – | – | – | – | – | – | – | –
13 | N#CC(CCc1ccc(Cl)cc1)(Cn1cncn1)c1ccccc1 (stereo unspecified) | – | 9.92 µM (active) | inactive | inactive | inactive | – | – | inactive | – | inactive | – | inactive | 71.5 µM (active) | – | 72.4 µM (active) | 86 µM (active) | – | – | – | –
14 | CCCN(CCC)c1c([N+](=O)[O-])cc(S(N)(=O)=O)cc1[N+](=O)[O-] | inactive | 96.3 µM (active) and 41 µM (active) and 7.55 µM (active) | inactive | inactive | – | inactive | 92.7 µM (active) and 50 µM (active) and 83.9 µM (active) | inactive | inactive | – | – | – | 57 µM (active) | 96.3 µM (active) and 50 µM (active) and 84.4 µM (active) | 79.3 µM (active) and 79.5 µM (active) | 83.6 µM (active) | – | 72 µM (active) | 93.1 µM (active) and 75.5 µM (active) and 76.5 µM (active) | –
15 | CCNc1nc(Cl)nc(NC(C)C)n1 | inactive | – | inactive | inactive | inactive | inactive | – | inactive | inactive | inactive | inactive | inactive | – | – | – | – | – | – | – | –
16 | COc1ccc(C(c2ccc(OC)cc2)C(Cl)(Cl)Cl)cc1 | inactive | – | inactive | inactive | inactive | – | – | inactive | – | – | inactive | inactive | 84.8 µM (active) | 33.2 µM (active) | 12.7 µM (active) | – | – | – | – | –
17 | CCCCC(CC)COC(=O)c1ccccc1C(=O)OCC(CC)CCCC (stereo unspecified) | inactive | – | inactive | inactive | inactive | inactive | – | inactive | inactive | inactive | inactive | inactive | – | – | – | – | – | – | – | –
18 | COC(=O)C(C)Oc1ccc(Oc2ccc(Cl)cc2Cl)cc1 (stereo unspecified) | inactive | 10.4 µM (active) | inactive | inactive | inactive | – | 32.6 µM (active) | inactive | inactive | inactive | – | – | 50 µM (active) | – | – | – | – | – | – | –
19 | C=CCC1=C(C)[C@@H](OC(=O)[C@@H]2[C@@H](C=C(C)C)C2(C)C)CC1=O | inactive | 22.6 µM (active) | inactive | inactive | inactive | – | – | inactive | inactive | inactive | – | inactive | 50 µM (active) | – | – | – | – | – | – | –
20 | CCCCNC(=O)n1c(NC(=O)OC)nc2ccccc21 | inactive | – | inactive | inactive | inactive | inactive | – | inactive | inactive | inactive | inactive | inactive | – | – | – | – | – | – | – | –
21 | CCc1nn(C)c(C(=O)NCc2ccc(C(C)(C)C)cc2)c1Cl | inactive | 0.484 µM (active) | inactive | inactive | – | – | 0.723 µM (active) | – | – | inactive | – | – | 4.52 µM (active) | – | 10.6 µM (active) | – | – | – | 50 µM (active) | 50 µM (active)
22 | COP(N)(=O)SC (stereo unspecified) | inactive | – | inactive | inactive | inactive | inactive | – | inactive | inactive | inactive | inactive | inactive | – | – | – | – | – | – | – | –
23 | C=CC1(C)OC(=O)N(c2cc(Cl)cc(Cl)c2)C1=O (stereo unspecified) | inactive | 34.1 µM (active) | inactive | inactive | inactive | inactive | 50 µM (active) | inactive | inactive | inactive | – | – | – | – | – | – | – | – | – | –
24 | CCOC(=O)CC(SP(=S)(OC)OC)C(=O)OCC (stereo unspecified) | inactive | – | inactive | inactive | inactive | inactive | – | inactive | inactive | inactive | inactive | inactive | – | – | – | – | – | – | – | –
